Data reported in PubChem BioAssay AID1159580 (chemical genetic matrix, 2015).
Out of some 5,500 compounds screened, about 2,000 (36%) were called active. Roughly 18% stayed inconclusive and do not appear here. Cut-off read from the data, not from the text of the source: active = normalized growth mostly below about 0.91 (no sharp cut-off); inconclusive = no clear call, values can overlap the other calls; inactive = mostly above about 0.92. The list shows a part of the results.

Assay: chemical genetic growth profiling, strain panel (AID 1159580);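 note: tested at 20 µM; growth read once vehicle control cultures reached saturation at 30 °C; 1 = growth at the plate median or of vehicle wells; lower values mean less growth of the strain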
Settings: growth OD
[1] = S. cerevisiae deletion strains, locus YAL013W, strain DEP1, active compounds read low
[2] = S. cerevisiae deletion strains, locus YGR078C, strain PAC10, active compounds read low
[3] = S. cerevisiae deletion strains, locus YMR263W, strain SAP30, active compounds read low
[4] = S. cerevisiae deletion strains, locus YNL322C, strain KRE1, active compounds read low
[5] = S. cerevisiae deletion strains, locus YPL055C, strain LGE1, active compounds read low
[6] = S. cerevisiae deletion strains, locus YPL241C, strain CIN2, active compounds read low
[7] = S. cerevisiae deletion strains, locus YHR030C, strain SLT2, active compounds read low

Measured: normalized growth

O=C(O)[C@@H]1C[C@@H](C(=O)O)N1
inactive: [1] 1.02 | S. cerevisiae deletion strains, locus YAL040C, strain CLN3, active compounds read low 1.08 | S. cerevisiae deletion strains, locus YCL061C, strain MRC1 (second series), active compounds read low 1 | S. cerevisiae deletion strains, locus YER002W, strain NOP16, active compounds read low 1 | [2] 1.01 | S. cerevisiae deletion strains, locus YGR229C, strain SMI1, active compounds read low 0.986 | [3] 0.997 | S. cerevisiae deletion strains, locus YNL175C, strain NOP13, active compounds read low 1 | S. cerevisiae deletion strains, locus YNL197C, strain WHI3, active compounds read low 1.02 | S. cerevisiae deletion strains, locus YNL224C, strain SQS1, active compounds read low 0.978 | [4] 0.986 | S. cerevisiae deletion strains, locus YOR083W, strain WHI5 (second series), active compounds read low 1.03 | [5] 1.02 | [6] 0.992

CSc1sc(C#N)c2c1C(O)CCC2 (configuration not stated)
inactive: [1] 0.988 | S. cerevisiae deletion strains, locus YBR229C, strain ROT2, active compounds read low 0.973 | S. cerevisiae deletion strains, locus YDL101C, strain DUN1, active compounds read low 0.977 | S. cerevisiae deletion strains, locus YDR150W, strain NUM1, active compounds read low 0.948 | S. cerevisiae deletion strains, locus YEL061C, strain CIN8, active compounds read low 0.993 | [2] 0.983 | [7] 0.931 | S. cerevisiae deletion strains, locus YHR087W, strain rtc3, active compounds read low 0.968 | S. cerevisiae deletion strains, locus YJR043C, strain POL32, active compounds read low 0.961 | S. cerevisiae deletion strains, locus YJR075W, strain HOC1, active compounds read low 0.96 | S. cerevisiae deletion strains, locus YKL190W, strain CNB1, active compounds read low 0.992 | S. cerevisiae deletion strains, locus YLR039C, strain RIC1, active compounds read low 1.01 | S. cerevisiae deletion strains, locus YLR058C, strain SHM2 (second series), active compounds read low 0.982 | S. cerevisiae deletion strains, locus YLR085C, strain ARP6, active compounds read low 1.03 | S. cerevisiae deletion strains, locus YLR262C, strain YPT6, active compounds read low 1.01 | S. cerevisiae deletion strains, locus YML094W, strain GIM5, active compounds read low 1 | S. cerevisiae deletion strains, locus YMR219W, strain ESC1, active compounds read low 0.985 | [3] 0.95 | S. cerevisiae deletion strains, locus YNL128W, strain TEP1, active compounds read low 0.975 | S. cerevisiae deletion strains, locus YNL153C, strain GIM3, active compounds read low 0.976 | S. cerevisiae deletion strains, locus YNL298W, strain CLA4 (second series), active compounds read low 0.964 | [4] 1 | S. cerevisiae deletion strains, locus YNR030W, strain Alg12, active compounds read low 0.974 | S. cerevisiae deletion strains, locus YOL006C, strain TOP1, active compounds read low 0.959 | [5] 0.902 | [6] 0.982 | S. cerevisiae deletion strains, locus YPR135W, strain CTF4, active compounds read low 0.94 | S. cerevisiae strains, strain wild type, active compounds read low 0.984

CC(C)(C)NC[C@H](O)c1ccc(O)c(CO)c1
inactive: S. cerevisiae deletion strains, locus YAL021C, strain ccr4, active compounds read low 1.02 | S. cerevisiae deletion strains, locus YAL026C, strain drs2, active compounds read low 1.03 | S. cerevisiae deletion strains, locus YAL030W, strain snc1, active compounds read low 1.02 | S. cerevisiae deletion strains, locus YBL061C, strain skt5, active compounds read low 1.01 | S. cerevisiae deletion strains, locus YBR009C, strain hhf1, active compounds read low 1.03 | S. cerevisiae deletion strains, locus YBR023C, strain chs3, active compounds read low 1.02 | S. cerevisiae deletion strains, locus YBR171W, strain sec66, active compounds read low 1.04 | S. cerevisiae deletion strains, locus YBR231C, strain swc5, active compounds read low 1.03 | S. cerevisiae deletion strains, locus YBR279W, strain paf1, active compounds read low 1.02 | S. cerevisiae deletion strains, locus YCL011C, strain gbp2, active compounds read low 1.02 | S. cerevisiae deletion strains, locus YCL016C, strain dcc1, active compounds read low 1.02 | S. cerevisiae deletion strains, locus YCL061C, strain MRC1, active compounds read low 1.01 | S. cerevisiae deletion strains, locus YCL069W, strain vba3, active compounds read low 1.02 | S. cerevisiae deletion strains, locus YCR088W, strain abp1, active compounds read low 1.02 | S. cerevisiae deletion strains, locus YDL005C, strain med2, active compounds read low 1.02 | S. cerevisiae deletion strains, locus YDL040C, strain nat1, active compounds read low 1.02 | S. cerevisiae deletion strains, locus YDR001C, strain nth1, active compounds read low 1.01 | S. cerevisiae deletion strains, locus YDR069C, strain doa4, active compounds read low 1.04 | S. cerevisiae deletion strains, locus YDR137W, strain rgp1, active compounds read low 1.06 | S. cerevisiae deletion strains, locus YDR159W, strain sac3, active compounds read low 1.04 | S. cerevisiae deletion strains, locus YDR195W, strain ref2 1.02 | S. cerevisiae deletion strains, locus YDR297W, strain sur2, active compounds read low 1.05 | S. cerevisiae deletion strains, locus YDR334W, strain swr1, active compounds read low 1.02 | S. cerevisiae deletion strains, locus YDR335W, strain msn5, active compounds read low 1.01 | S. cerevisiae deletion strains, locus YDR392W, strain spt3, active compounds read low 0.992 | S. cerevisiae deletion strains, locus YEL003W, strain gim4, active compounds read low 1.01 | S. cerevisiae deletion strains, locus YEL037C, strain rad23, active compounds read low 1 | S. cerevisiae deletion strains, locus YEL061C, strain CIN8 (second series), active compounds read low 1.01 | S. cerevisiae deletion strains, locus YER015W, strain faa2, active compounds read low 1.02 | S. cerevisiae deletion strains, locus YER016W, strain bim1, active compounds read low 1.03 | S. cerevisiae deletion strains, locus YER111C, strain swi4, active compounds read low 1.02 | S. cerevisiae deletion strains, locus YER155C, strain BEM2 (second series), active compounds read low 1.03 | S. cerevisiae deletion strains, locus YFR010W, strain ubp6, active compounds read low 1.02 | S. cerevisiae deletion strains, locus YGL167C, strain pmr1, active compounds read low 1.01 | S. cerevisiae deletion strains, locus YGL173C, strain kem1, active compounds read low 1.03 | S. cerevisiae deletion strains, locus YGL227W, strain vid30, active compounds read low 1.01 | S. cerevisiae deletion strains, locus YGL240W, strain doc1, active compounds read low 1.02 | S. cerevisiae deletion strains, locus YGL253W, strain hxk2, active compounds read low 1.01 | S. cerevisiae deletion strains, locus YHR013C, strain ard1, active compounds read low 1.04 | S. cerevisiae deletion strains, locus YHR027C, strain rpn1, active compounds read low 1.02 | [7] 0.999 | S. cerevisiae deletion strains, locus YHR079C, strain IRE1, active compounds read low 0.97 | S. cerevisiae deletion strains, locus YHR142W, strain chs7, active compounds read low 1.01 | S. cerevisiae deletion strains, locus YJL092W, strain hpr5, active compounds read low 1.02 | S. cerevisiae deletion strains, locus YJL095W, strain BCK1 (second series), active compounds read low 1.01 | S. cerevisiae deletion strains, locus YJL095W, strain BCK1, active compounds read low 0.966 | S. cerevisiae deletion strains, locus YJL115W, strain asf1, active compounds read low 1.02 | S. cerevisiae deletion strains, locus YJL129C, strain trk1, active compounds read low 1.03 | S. cerevisiae deletion strains, locus YJL154C, strain vps35, active compounds read low 1.02 | S. cerevisiae deletion strains, locus YJL164C, strain tpk1, active compounds read low 1.02 | S. cerevisiae deletion strains, locus YJL166W, strain qcr8, active compounds read low 1.02 | S. cerevisiae deletion strains, locus YJL187C, strain SWE1, active compounds read low 1.02 | S. cerevisiae deletion strains, locus YJR066W, strain TOR1, active compounds read low 0.955 | S. cerevisiae deletion strains, locus YKL160W, strain elf1, active compounds read low 1.02 | S. cerevisiae deletion strains, locus YKR026C, strain gcn3, active compounds read low 1.01 | S. cerevisiae deletion strains, locus YKR091W, strain srl3, active compounds read low 1.02 | S. cerevisiae deletion strains, locus YLL001W, strain dnm1, active compounds read low 1.03 | S. cerevisiae deletion strains, locus YLL026W, active compounds read low 1.03 | S. cerevisiae deletion strains, locus YLL041C, strain sdh2, active compounds read low 1.02 | S. cerevisiae deletion strains, locus YLR027C, strain aat2, active compounds read low 1.02 | S. cerevisiae deletion strains, locus YLR113W, strain HOG1, active compounds read low 0.976 | S. cerevisiae deletion strains, locus YLR221C, strain rsa3, active compounds read low 1.02 | S. cerevisiae deletion strains, locus YLR258W, strain gsy2, active compounds read low 1.03 | S. cerevisiae deletion strains, locus YLR262C, strain YPT6 (second series), active compounds read low 1.03 | S. cerevisiae deletion strains, locus YLR320W, strain mms22, active compounds read low 1.02 | S. cerevisiae deletion strains, locus YLR342W, strain FKS1, active compounds read low 1.03 | S. cerevisiae deletion strains, locus YLR357W, strain rsc2, active compounds read low 1.06 | S. cerevisiae deletion strains, locus YLR370C, strain arc18, active compounds read low 1.02 | S. cerevisiae deletion strains, locus YLR384C, strain iki3, active compounds read low 1.02 | S. cerevisiae deletion strains, locus YML120C, strain ndi1, active compounds read low 1.01 | S. cerevisiae deletion strains, locus YMR058W, strain fet3, active compounds read low 1.02 | S. cerevisiae deletion strains, locus YMR125W, strain sto1, active compounds read low 1.03 | S. cerevisiae deletion strains, locus YMR129W, active compounds read low 1 | S. cerevisiae deletion strains, locus YMR205C, strain PFK2, active compounds read low 1.02 | S. cerevisiae deletion strains, locus YMR231W, strain pep5, active compounds read low 1.03 | S. cerevisiae deletion strains, locus YNL071W, strain lat1, active compounds read low 1.02 | S. cerevisiae deletion strains, locus YNL183C, strain NPR1, active compounds read low 0.912 | S. cerevisiae deletion strains, locus YNL209W, strain ssb2, active compounds read low 1.02 | S. cerevisiae deletion strains, locus YNL248C, strain rpa49, active compounds read low 1.01 | S. cerevisiae deletion strains, locus YNL322C, strain KRE1 (second series), active compounds read low 1.01 | S. cerevisiae deletion strains, locus YNR049C, strain mso1, active compounds read low 1.02 | S. cerevisiae deletion strains, locus YOR001W, strain rrp6, active compounds read low 1.02 | S. cerevisiae deletion strains, locus YOR070C, strain gyp1, active compounds read low 1.01 | S. cerevisiae deletion strains, locus YOR080W, strain dia2, active compounds read low 1.02 | S. cerevisiae deletion strains, locus YOR083W, strain WHI5, active compounds read low 1.01 | S. cerevisiae deletion strains, locus YOR106W, strain vam3, active compounds read low 1.02 | S. cerevisiae deletion strains, locus YOR231W, strain MKK1, active compounds read low 0.973 | S. cerevisiae deletion strains, locus YOR265W, strain rbl2, active compounds read low 1.01 | S. cerevisiae deletion strains, locus YOR270C, strain vph1, active compounds read low 1.07 | S. cerevisiae deletion strains, locus YOR290C, strain snf2, active compounds read low 1.03 | S. cerevisiae deletion strains, locus YPL051W, strain arl3, active compounds read low 1.02 | S. cerevisiae deletion strains, locus YPL078C, strain atp4, active compounds read low 1.02 | S. cerevisiae deletion strains, locus YPL106C, strain sse1, active compounds read low 1.03 | S. cerevisiae deletion strains, locus YPL240C, strain hsp82, active compounds read low 1.02 | S. cerevisiae deletion strains, locus YPL256C, strain CLN2, active compounds read low 0.971
